High-throughput results as filed in PubChem.
The list is not random: actives were taken first. Their share in the collection is about 2.5%.
Cruzain inh Det: qHTS Assay for Promiscuous and Specific Inhibitors of Cruzain (with detergent); Potency, µM, for the others: max response, negative = inhibition, usual class: inhibitors; 200,000 compounds, 0.43% hits; purified cruzain, Z-FR-AMC fluorescence, 0.01% Triton; Cruzipain (Trypanosoma cruzi), P25779;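 further: plate controls were neutral wells for no effect and buffer without enzyme for full effect; nearly all actives have a fitted effect of over 40% in size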
Target sequence (P25779 123-467 limits assumed): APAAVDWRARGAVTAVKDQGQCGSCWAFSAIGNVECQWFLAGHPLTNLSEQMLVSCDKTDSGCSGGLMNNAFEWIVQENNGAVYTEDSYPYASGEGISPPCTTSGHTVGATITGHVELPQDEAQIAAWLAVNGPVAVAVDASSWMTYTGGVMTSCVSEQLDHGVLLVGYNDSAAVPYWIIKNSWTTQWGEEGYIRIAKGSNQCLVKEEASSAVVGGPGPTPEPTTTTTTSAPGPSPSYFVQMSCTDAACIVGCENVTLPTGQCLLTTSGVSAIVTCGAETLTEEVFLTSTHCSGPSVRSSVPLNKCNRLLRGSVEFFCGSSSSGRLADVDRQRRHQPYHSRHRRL
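Detergent-containing arm of a paired screen for aggregation-based inhibition: 0.01% Triton X-100 present. Cruzain at 1.5 nM cleaved 2 uM Z-FR-AMC at pH 5.5 with 5 mM DTT; AMC fluorescence gain over 60 s measured activity.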
Cruzain inh noDet: qHTS Assay for Promiscuous and Specific Inhibitors of Cruzain (without detergent) | purified cruzain, Z-FR-AMC fluorescence, no detergent | Potency, µM, for inactives: max response, negative = inhibition, hits mostly inhibitors | 200,000 compounds, 2.3% hits | AID 1476, 2009;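 further: plate controls were enzyme without inhibitor for no effect and buffer without enzyme for full effect; nearly all actives have a fitted effect of over 40% in size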
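Purified cruzain at 1.5 nM, pre-incubated 15 min with compound at room temperature in 100 mM sodium acetate pH 5.5, 5 mM DTT, 0.00005% Triton X-100. Reaction started with 2 uM Z-FR-AMC; AMC fluorescence increase over 60 s gives rate.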
* hit, by the source's call; ? = inconclusive; ! = not confirmed by another sample. The call rests on the fitted dose curve; in most records, active means well fitted curve in the direction sought with a large enough effect; inconclusive means small, poorly fitted or top-dose-only effect, or another doubt; inactive means no such curve, though single readings can be large; an effect the other way counts as inactive or inconclusive. Potency means the concentration at half of the fitted maximal effect.

SMILES	Cruzain inh Det	Cruzain inh noDet
CC(C)CC(=O)NC(=S)Nc1nc(-c2ccc(Cl)cc2)cs1	-6.1%	?
O=C(CNC(=O)c1ccccc1Cl)OCc1cc(=O)n2ccsc2n1	25.1µM*	12.6µM*
CSc1ccc(/C=C/c2nc3ccccc3n2S(=O)(=O)c2cccc(Cl)c2)cc1	-11.1%	-0.6%
COC(=O)[C@H](COC(C)(C)C)NC(=O)O[C@H]1C(=O)c2cc(OC)ccc2O[C@@H]1c1ccc(OC)c(Br)c1	-2.2%	20.9%
CC1CCN(C(=O)Cn2c(=O)n(CCCCCC(=O)NCc3ccccc3Cl)c(=O)c3sccc32)CC1	-11.1%	-13.0%
Cc1ccc(-n2nc(CO)c(C(=O)NC(C)CCCc3ccccc3)n2)cc1C (centres undefined)	-3.6%	-11.4%
O=C(Nc1c(C(=O)c2ccccc2)oc2ccccc12)c1cc(-c2ccccc2O)n[nH]1	-3.6%	12.6µM*
Cc1[nH]n(-c2ncc(-c3ccccc3)s2)c(=O)c1C(c1ccc(Cl)cc1)C(C#N)C#N (centres undefined)	?	12.6µM*
COc1ccc(-c2cc(C3CC3)nc3sc(C#N)c(N)c23)cc1	-10.3%	-4.4%
COC(=O)c1ccc2c(c1)c(I)c(-c1ccc(OC)cc1)n2C	2.5%	?
O=C(NCC1CCN(Cc2ccc(F)cc2)CC1)c1cc2ccc3cccnc3c2[nH]1	-2.0%	-19.5%
CC1CCC(C(=O)NC(C(=O)OCC(=O)c2ccccc2)C(C)C)CC1 (centres undefined)	15.8µM*	?
CC(C)(C)C(=O)c1sc2nc(-c3cccs3)cc(C(F)(F)F)c2c1N	1.3%	-1.7%
CCC(=O)N1c2ccc(C)cc2C2=NNC(=S)NC21O (centres undefined)	?	0.631µM*
Cc1cccc2sc(NC(=O)c3cccc(S(=O)(=O)N4CCc5ccccc54)c3)nc12	-1.2%	10µM*
Cc1cc(Br)ccc1NC(=O)c1ccccc1-c1ccccc1	-7.9%	10.1%
O=C(N/N=C/c1ccc2ccccc2c1)c1ccc(COc2ccc3c(c2)CCC3)o1	-11.2%	20µM*
O=C(Nc1ccc(-n2nncc2-c2ccccc2)cc1)c1cccc(F)c1	10.6%	8.7%
COc1ccc2c(c1)c1nnc(SCC(=O)N3C(C)CCCC3C)nc1n2C (centres undefined)	17.8µM*	-17.1%
O=C(Nc1nnc(C2CC2)o1)c1ccc(S(=O)(=O)N2CCCc3ccccc32)cc1	-4.5%	23.4%
Cc1cc2nc(-c3ccc(SCC(=O)Nc4ccc5c(c4)OCCO5)nc3)[nH]c2cc1C	-5.4%	15.8µM*
COc1ccccc1OCC(=O)Nc1oc(-c2ccccc2)c(-c2ccccc2)c1C#N	0.1%	?
COc1cccc(/C=N/NC(=O)c2cc3cc([N+](=O)[O-])ccc3s2)c1O	3.55µM*	10µM*
Cc1csc2nc(COC(=O)CNC(=O)c3ccccc3)cc(=O)n12	-7.5%	2.0%
Cc1ccc(-c2nnn3c2nc(NCc2ccc4c(c2)OCO4)c2ccccc23)cc1	-1.5%	16.5%
SMILES	Cruzain inh Det	Cruzain inh noDet
CNc1oc(-c2ccc(Cl)cc2)nc1P(=O)(c1ccccc1)c1ccccc1	12.6µM*	?
Cc1ccc(C(=O)N/C(=C/c2cccc([N+](=O)[O-])c2)C(=O)NC(C)C)cc1	-0.1%	-2.1%
Cc1ccc(-n2c(C)cc(/C=N/NC(=O)CC3(C)OCCO3)c2C)cc1	-7.5%	-1.8%
CCc1ccc(NC(=O)C(CC)Sc2nc3cc4c(cc3c(=O)n2Cc2ccco2)OCO4)cc1 (centres undefined)	6.5%	25.1µM*
N#C/C(=C\c1ccc(-c2ccccc2[N+](=O)[O-])o1)C(=O)Nc1nc(-c2cccs2)cs1	-6.4%	6.31µM*
Cc1coc2cc3oc(=O)c(CCC(=O)N4CCCCC4)c(C)c3cc12	-8.7%	-4.3%
Cc1ccc(OCCCn2c(-c3ccc(Cl)cc3)nc3ccccc3c2=O)cc1C	-0.7%	-6.7%
COn1c2c(c3c4no[n+]([O-])c4ccc31)CCCC2	1.2%	20µM*
COc1cc2c(cc1O)C[C@H]1c3c(cc(OC)c(O)c3-2)CCN1C	-3.9%	0.1%
CCCCCCc1cc2cc(S(=O)(=O)c3ccc(Cl)cc3)c(=O)oc2cc1O	-5.2%	12.6µM*
CCOP(=O)(OCC)C(NC(=O)c1ccc(Cl)cc1)=C(Cl)Cl	2.2%	5.4%
Cc1cccc(C)c1NC1=NC2(CCCCC2)N=C(N)N1	2.5%	4.3%
COc1ccc(CNC(=O)c2ccc3c(c2)N(C)C(=O)C2CCCCN32)cc1OC (centres undefined)	-3.7%	-6.2%
COc1ccc(C=C(c2ccc(OC)cc2)c2ccc(OC)cc2)cc1	-21.5%	12.6µM*
Cc1ccccc1OCc1nnc(SCc2cc(=O)c3cccc(F)c3[nH]2)n1C	0.7%	-3.7%
CC12CN3CC(c4ccccc4)(CN(C1)C3c1ccc(Cl)cc1)C2=O (centres undefined)	-5.1%	-0.1%
COc1cccc(CNC(=O)CCc2c(C)nc3c4c(C)cc(C)nc4nn3c2C)c1	-2.0%	9.9%
COc1ccc(-c2sc(NC(C)=O)nc2-c2ccccc2)cc1	-10.4%	13.6%
CC(C)[C@@H]1NC(=O)c2cc([N+](=O)[O-])cc(I)c2NCC[C@@H](C(N)=O)NC(=O)[C@H](CO)NC1=O	-11.1%	?
COc1cc2c(cc1NC(=O)CSc1nc3ccccc3[nH]1)oc1ccccc12	6.0%	25.1µM*
N#Cc1nc(-c2ccc(F)cc2)oc1NCCN1CCOCC1	-3.8%	-3.4%
COc1cc2nc(SCc3ccc(C(F)(F)F)cc3)n(Cc3cccs3)c(=N)c2cc1OC	-1.4%	?
COc1ccc(C(=S)N2CCCCCC2)cc1	14.1µM*	-2.4%
CCN(CC)c1ccc(NC(=O)c2cnn3c(C(F)F)cc(-c4ccccc4)nc23)cc1	-1.5%	-8.3%
COc1ccc(NC(=O)c2nn(C34CC5CC(CC(C5)C3)C4)cc2[N+](=O)[O-])cc1	-4.1%	-0.9%
SMILES	Cruzain inh Det	Cruzain inh noDet
CNC(=S)N/N=C/c1cccc(OCc2ccccc2F)c1	-10.1%	?
Cn1cccc1C(=O)N1CCC2(CCCN(Cc3ccccc3)C2)CC1	1.7%	2.8%
Cc1ccc2c(c1)c(=O)c1ccccc1n2CCCC(=O)Nc1cc(Cl)ccc1C	5.6%	15.0%
O=C(CSc1nnc(-c2ccc(F)cc2)c2ccccc12)Nc1cccc(Cl)c1	-3.8%	15.8µM*
COc1ccc(C(=O)Nc2cc(C(=O)c3ccccc3)c(C)oc2=O)cc1	12.6µM*	15.8µM*
CNC(=S)N1N=C(c2ccc(C)cc2)CC1c1ccc(Cl)cc1 (centres undefined)	-7.7%	-29.9%
O=C(Nc1cccc(Cl)c1)c1ccc2nc(CCc3ccccc3)oc2c1	-7.3%	5.6%
CCCc1[nH]nc2c1C(c1cccc(OC(=O)c3ccco3)c1)C(C#N)=C(N)O2 (centres undefined)	?	20µM*
COc1ccccc1C(=O)Nc1ccc2nc(SCC(=O)N3CCCC3)sc2c1	-1.2%	-0.2%
COc1ccc(/C=N/NC(=O)c2cccc(Br)c2)cc1Cn1cc(Cl)cn1	-1.8%	?
Cc1n[nH]c(=S)n1/N=C/c1ccc(-c2ccccc2[N+](=O)[O-])o1	-1.8%	-6.9%
CC(=O)NCCNC(=O)[C@H](Cc1ccccc1)NC(=O)c1cccs1	4.2%	1.6%
COc1ccc(C2c3cccn3CCN2S(=O)(=O)c2ccc([N+](=O)[O-])cc2)cc1 (centres undefined)	-3.2%	25.1µM*
CN1CCN(C(=S)Nc2ccc(Cl)cc2Cl)CC1	3.1%	1.58µM*
COc1cccc(/C=N/NC(=O)c2nc(-c3ccccc3)cc(-c3ccccc3)n2)c1O	-0.9%	12.6µM*
O=C(C1=NN(c2ccccc2)C2C(=O)N(c3cccc(Cl)c3)C(=O)C12)c1ccccc1 (centres undefined)	-7.1%	?
